About 6,200 (1.8%) of roughly 340,000 compounds were called active. Roughly 10% stayed inconclusive and do not appear here. The call rests on the fitted dose curve; in most records, active means well fitted activation curve with a large enough effect; inconclusive means small, poorly fitted or top-dose-only effect; inactive means no such curve, though single readings can be large or run the other way. The list comes from a sample in which actives are over-represented; it also holds similar structures and randomly drawn compounds.
experiment: A quantitative high throughput screen for small molecules that induce DNA re-replication in SW480 colon adenocarcinoma cells.; further: nearly all actives have a fitted effect of over 55% in size; on re-replication activation: % of control where 0% means no effect; conditions: Hoechst DNA content imaging, 48 h; series mostly up to 46.1 µM; re-replication activation: at the top concentration
Method in brief: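 SW480 cells exposed to compounds for 48 hr at 37 C, 5% CO2, then Hoechst-stained 40 min. Nuclear DNA content imaged by fluorescence scanning (405 nm excitation, 500-530 nm emission); re-replication scored as increased high-intensity nuclei.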
Potency means the concentration at half of the fitted maximal effect.

| Structure (SMILES) | re-replication activation | Potency |
| --- | --- | --- |
| Cn1c(N)cc(=O)n(C)c1=S | -5.87% (inactive) | – |
| Cn1cncc1COC(=O)c1ccc(Cl)cc1 | -12.1% (inactive) | – |
| CCc1ccc(OCC(=O)NCC(c2ccc(Cl)cc2)N2CCCCC2)cc1 (stereo not given) | – | 9.2 µM (active) |
| NC(=O)c1ncn([C@@H]2O[C@H](CNCc3cnc(N4CCOCC4)s3)[C@@H](O)[C@H]2O)n1 | 2.79% (inactive) | – |
| N#CCc1ccc(OC(=O)c2cccnc2)cc1 | -4.49% (inactive) | – |
| COc1cc(OC)cc(C(=O)NCC(=O)N2CCCCCCC2)c1 | -20.2% (inactive) | – |
| O=C(CN1C(=O)c2ccc([N+](=O)[O-])cc2C1=O)Nc1nnc(C2CC2)s1 | -0.538% (inactive) | – |
| CC1CCCCC1NCC(=O)Nc1ccccc1C(=O)Nc1ccccc1 (stereo not given) | -3.41% (inactive) | – |
| COC(=O)[C@]1(Cc2ccccc2)N[C@H](CN(C)S(=O)(=O)c2ccc(OC(F)(F)F)cc2)[C@@H]2C(=O)N(Cc3ccccc3)C(=O)[C@@H]21 | -6.08% (inactive) | – |
| COc1cc(OC)cc(C(=O)N[C@H](C(=O)Nc2nc3ccccc3[nH]2)C(C)C)c1 | – | 0.164 µM (active) |
| CCCN1C2CCCC1CC(NC(=O)c1cccc(OC)c1)C2 (stereo not given) | -3.5% (inactive) | – |
| CC1=CC(=NNS(=O)(=O)c2ccc([N+](=O)[O-])cc2)CC(C)(C)C1 | 26% (inactive) | – |
| Cc1ccc(O)c(-c2cc(C(=O)Nc3c(C)n(C)n(-c4ccccc4)c3=O)[nH]n2)c1 | – | 0.058 µM (active) |
| Cc1ccc(S(=O)(=O)NC2CCCCCC2)cc1 | 1.2% (inactive) | – |
| O=C(c1ccccc1)N1N=C(c2ccccc2O)CC1c1ccc(Br)cc1 (stereo not given) | -5.14% (inactive) | – |
| CCc1nc(SCC(=O)NNC(=O)c2ccc(C)cc2)c2ccccc2n1 | -6.34% (inactive) | – |
| COc1cccc2c1C(=O)c1c(O)c3c(c(O)c1C2=O)CC(O)(C(C)=NNC(=O)c1ccc(Cl)c(Cl)c1)CC3OC1CC(N)C(O)C(C)O1 (stereo not given) | 0.405% (inactive) | – |
| CCOc1ccc(N/C=C/C(=O)c2cc(OC)c(OC)c(OC)c2)cc1 | – | 0.58 µM (active) |
| COc1ccc(CNC2CCCCC2)cc1 | -14.2% (inactive) | – |
| O=C(CCl)Nc1ccc(Sc2ccc(NC(=O)CCl)cc2)cc1 | – | 4.61 µM (active) |
| O=C(OCCOc1ccccc1F)c1cc(S(=O)(=O)N2CCOCC2)ccc1F | -0.079% (inactive) | – |
| NC(=O)c1c(NC(=O)c2ccccc2)sc2c1CCCC2 | -24.5% (inactive) | – |
| CC[C@]1(C(=O)OC)[C@H]2C(=O)N(Cc3ccccc3)C(=O)[C@H]2[C@H]2CN=C(SCc3ccc(Cl)cc3)N21 | -1.04% (inactive) | – |
| CNc1nc(-c2ccccc2)cc(-c2ccccc2)n1 | -0.44% (inactive) | – |
| COc1cc(/C=C2/SC(=S)N(Cc3ccccc3)C2=O)cc(OC)c1O | -77.2% (inactive) | – |
| C[C@H](CO)N1C[C@H](C)[C@@H](CN(C)Cc2ccc(-c3ccccc3)cc2)Oc2ccc(NC(=O)Cn3cnnn3)cc2C1=O | -2.29% (inactive) | – |
| Cc1cc(C)c([N+](=O)[O-])cc1-c1ccc(/C=N/NC(=O)c2nonc2N)o1 | -0.463% (inactive) | – |
| C=CCC[C@H](Cc1ccc(F)cc1)C(=O)OC[C@H](C)NC(=O)[C@H](CC=C)CC(=O)N(CCO)Cc1ccccc1 | 11.5% (inactive) | – |
| COC1=NC2=NCCN2C(OC)=N1 | -5.59% (inactive) | – |
| Fc1ccccc1CCNc1nnnn1-c1ccccc1 | 8.82% (inactive) | – |
